# ELG1 genotox: qHTS screen for small molecules that induce genotoxicity in human embryonic kidney (HEK293T) cells expressing luciferase-tagged ELG1; HEK293T ELG1-luciferase reporter, luminescence, 16 h; hit rate 1.3% among 330,000; AID 504466, 2011; Potency, µM (doses to about 46 µM), for the others: at the top dose activity change, positive = activation, usual class: activators; further: % of control where 0% means no effect; nearly all actives have a fitted effect of over 60% in size
#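 HEK293T cells expressing luciferase-tagged ELG1 were treated with compound or DMSO for 16 hr at 37°C. Luciferase activity was then read after 30 min with ONE-Glo at room temperature; rising signal flags genetic stress.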
# NPC1 promoter act: qHTS Assay for NPC1 Promoter Activators; Huh7 NPC1 promoter luciferase reporter, 24 h; Potency, µM (doses to about 9.22 µM), without a hit: at the highest dose activation, usual class: activators; hit rate 2.4% among 320,000; AID 485313, 2010; further: % of control where 0% means no effect; nearly all actives have a fitted effect of over 60% in size
#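 Quantitative HTS used a cell-based reporter: Huh7 cells stably bearing the NPC1 promoter upstream of luciferase were treated with compounds for 24 h, and promoter activation was read as luminescence.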
# FLuc counter: qHTS profiling assay for firefly luciferase inhibitor/activator using purifed enzyme and Km concentrations of substrates (counterscreen for miR-21 project) | Potency, µM (top dose mostly 57.5 µM), for the others: at the highest dose activity change, negative = inhibition, actives largely listed as inhibitors | hit rate 6.9% among 360,000 | purified FLuc, Km substrates, luminescence inhibition | Luciferin 4-monooxygenase (Photinus pyralis), P08659 | AID 588342, 2011;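 further: plate controls were vehicle for no effect and reference inhibitor for full effect; nearly all actives have a fitted effect of over 55% in size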
# Target sequence (P08659 whole entry, looked up): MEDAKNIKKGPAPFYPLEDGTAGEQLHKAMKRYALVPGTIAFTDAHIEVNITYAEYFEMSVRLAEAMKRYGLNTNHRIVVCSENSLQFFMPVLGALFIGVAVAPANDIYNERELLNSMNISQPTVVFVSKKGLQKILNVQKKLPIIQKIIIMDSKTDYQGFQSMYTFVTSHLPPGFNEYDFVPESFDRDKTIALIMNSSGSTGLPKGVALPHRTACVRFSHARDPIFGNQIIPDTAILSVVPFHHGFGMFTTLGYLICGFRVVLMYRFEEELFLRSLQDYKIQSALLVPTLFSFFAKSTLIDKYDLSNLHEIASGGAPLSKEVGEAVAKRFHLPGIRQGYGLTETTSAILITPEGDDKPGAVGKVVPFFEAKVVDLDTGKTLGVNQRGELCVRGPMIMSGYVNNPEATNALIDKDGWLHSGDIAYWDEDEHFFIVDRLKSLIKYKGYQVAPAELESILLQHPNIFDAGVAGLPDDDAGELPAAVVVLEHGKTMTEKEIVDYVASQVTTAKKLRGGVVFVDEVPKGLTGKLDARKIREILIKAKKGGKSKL
#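 Biochemical qHTS of compounds, final roughly 60 µM downward over six points, against 10 nM purified firefly luciferase using Km concentrations of substrates (10 uM D-luciferin, 10 uM ATP) in Tris acetate pH 7.5 buffer; luminescence output.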
# SMN2 splice enh: qHTS Assay for Enhancers of SMN2 Splice Variant Expression; hit rate 2.8% among 210,000; AID 1458, 2008; Potency, µM (doses to about 46.1 µM), for inactives: at the highest dose activity change, positive = activation, most hits filed as activators; HEK293 SMN2-luciferase splicing reporter, luminescence, 30-36 h; further: % of control where 0% means no effect; nearly all actives have a fitted effect of over 55% in size
#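 HEK293 cells carry an SMN2 minigene-luciferase reporter in which exon 7 inclusion puts luciferase in frame. Cells were seeded at 2000 cells/well, attached for 10-12 hours, then exposed to compounds for 30-36 hours at 37C before ONE-Glo luminescence.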
# Rab9 prom act: qHTS Assay for Rab9 Promoter Activators. Potency, µM (series often up to 9.22 µM), without a hit: at the highest dose activation, negative = inhibition, actives largely listed as activators. hit rate 2.8% among 320,000. AID 485297, 2010. Huh7 Rab9 promoter-luciferase reporter, luminescence, 24 h; further: % of control where 0% means no effect; nearly all actives have a fitted effect of over 60% in size
#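 Quantitative HTS format; Huh7 Rab9-luciferase reporter cells (1500/well) receive compound 2 h post-plating, incubate 24 h at 37 °C, then get luciferase reagent for 10 min before luminescence reading.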
# The depositor's hits bear a star; ? = inconclusive; nt = not tested or not shown; [ ] = dose if it differs, or a comment. Rows were chosen to be rich in hits. Some 7.5% of all compounds tested hit in one or more screens of this group. The call rests on the fitted dose curve; in most records, active means well fitted curve in the direction sought with a large enough effect; inconclusive means small, poorly fitted or top-dose-only effect, or another doubt; inactive means no such curve, though single readings can be large; an effect the other way counts as inactive or inconclusive. Potency means the concentration at half of the fitted maximal effect.
SMILES,ELG1 genotox,NPC1 promoter act,FLuc counter,SMN2 splice enh,Rab9 prom act
Cc1ccc(S(=O)(=O)Nc2ccc(NC(=O)CN3CCCCC3)c(Cl)c2)cc1,-7.2%,-0.7%,-0.7%,-6.5%,-8.4%
Cc1ccc2[nH]c(-c3ccccc3)cc(=O)c2c1,?,?,1.69µM*,11.2µM*,?
COc1ccc(CCNS(=O)(=O)c2ccc(Br)cc2)cc1,-0.2%,-0.8%,-2.9%,nt,-2.3%
CCCCc1ccc(Nc2ncnc3c2cnn3-c2ccc(C)cc2)cc1,nt,nt,-10.4%,nt,nt
O=C(COc1ccccc1)N(Cc1ccco1)C1CCS(=O)(=O)C1 (stereo not given),1.3%,9.3%,-0.2%,-6.4%,17.1%
Cc1cccc(Nc2nnc(SCc3cn4ccsc4n3)s2)c1,3.1%,1.1%,16.9µM*,-8.9%,-0.9%
Cc1cc(=O)[nH]c(SCCOc2ccc(OC(C)C)cc2)n1,5.17µM*,?,15.1µM*,?,?
CCOC(=O)CSc1n[nH]c(NC(=O)c2ccccc2)n1,-0.1%,-4.7%,0.9%,-2.6%,0.8%
CCC(=O)Nc1cccc(C(=O)/C=C/c2ccccc2)c1,?,-2.4%,10.7µM*,-87.6%,5.6%
Cc1ncc(CO)c2c1Oc1nc(-c3ccccc3Cl)nc(SCc3ccccc3F)c1C2,nt,nt,3.8%,nt,nt
O=C(Nc1nnc(-c2ccc(F)cc2)s1)c1ccco1,?,2.82µM*,2.69µM*,nt,3.16µM*
COc1ccc(CC(=O)O/N=C(\N)c2ccc(OC)cc2)cc1,6.5%,9.5%,?,nt,23.8%
COc1ccc(Cl)cc1C(=O)Nc1ccc(NC(=O)C(C)C)cc1,-4.4%,-8.8%,-16.6%,-15.5%,-10.2%
Cc1nnc2ccc(-c3ccc(NC(=O)c4cccnc4Cl)cc3)nn12,?,-7.0%,2.5%,?,-3.4%
NC(=S)Nc1nc2ccccc2s1,7.1%,11.0%,?,28.3%,6.7%
O=[N+]([O-])c1cc(O)c2ncccc2c1,-9.6%,-39.3%,-0.1%,-105.1%,-33.9%
Cc1cc(NC(=O)c2ccc(-c3ccccc3F)o2)no1,?,3.55µM*,15.1µM*,12.6µM*,4.47µM*
O=C(Nc1ccc(F)cc1F)c1csc(-c2cccs2)n1,-5.2%,-0.1%,6.75µM*,?,?
O=C(NCc1cccnc1)c1cn(-c2ccccc2)nc1-c1ccccc1,-2.6%,1.4%,21.3µM*,27.4%,-8.7%
CCOc1ccc(NC(=O)COc2ccccc2)c([N+](=O)[O-])c1,?,?,3.01µM*,?,3.55µM*
Cc1ccc(-n2nc(C)c(C3(O)C(=O)N(C)c4ccccc43)c2N)cc1 (stereo not given),-0.7%,2.0%,-1.8%,nt,2.2%
CCCC(=O)Nc1nc(C)c(-c2csc(Nc3ccc(Cl)cc3)n2)s1,-7.2%,-2.5%,?,?,3.9%
Cc1ccccc1NC(=O)N(CCc1nc2ccccc2[nH]1)Cc1ccccc1,-3.0%,-4.6%,0.7%,-14.0%,8.4%
CCOc1cc(/C=N/Nc2nc(Nc3ccccc3)nc(N3CCCCC3)n2)ccc1OCC(=O)O,-1.5%,0.2%,1.07µM*,-2.5%,24.8%
Cc1ccc(Nc2nc(-c3sc(NC(=O)c4cccc(Cl)c4)nc3C)cs2)cc1,-2.3%,-4.9%,9.53µM*,-10.6%,3.0%
SMILES,ELG1 genotox,NPC1 promoter act,FLuc counter,SMN2 splice enh,Rab9 prom act
Cc1ccc2[nH]c(C(=O)O)c(-c3ccccc3)c2c1,1.7%,0.8%,1.7%[2.3 µM],4.6%,1.7%
O=C(COC(=O)c1cccs1)c1ccccc1,14.3%,?,0.849µM*,14.0%,3.98µM*
COc1ccc(-n2nc(C(=O)NCC(=O)N3CCCC3)c3ccccc3c2=O)cc1,2.5%,2.9%,12µM*,nt,-0.1%
C(=N\Nc1nc(-c2ccccc2)cs1)/c1ccncc1,5.6%,3.16µM*,10.7µM*,nt,?
CSc1ccc(CNc2ccc(C)cc2)cc1,?,3.55µM*,9.53µM*,-5.3%,3.98µM*
O=C(CSc1nnc(NC(=O)c2ccc(F)cc2F)s1)NC1CC1,?,?,7.57µM*,nt,?
NS(=O)(=O)c1ccc(NC(=O)c2ccc3c(c2)CCCC3)cc1,2.3%[9.26 µM],21.7%,3.3%,nt,25.6%
CCN(CC)S(=O)(=O)c1ccc(N2CCCC2)c(NC(=O)c2nn(C)c(=O)c3ccccc23)c1,-1.1%,-3.9%,3.6%,nt,0.8%
C/C(CC(=O)Nc1cc(C)ccn1)=N\NC(=O)c1cccc(C)c1O,5.8µM*,-9.9%,?,nt,14.3%
Cc1cccc(C)c1-n1c(C)cc(/C=N/NC(=O)c2ccncc2)c1C,2.8%,0.0%,-22.7%,1.6%,-0.3%
CC(=O)N(CC(=O)Nc1sc(C)c(C)c1C(N)=O)Cc1ccccc1,-3.7%,0.4%,-0.1%,nt,-1.2%
O=C(CN1C(=O)/C(=C\c2cccc(Br)c2)Oc2ccccc21)NCCCN1CCOCC1,-0.3%[9.26 µM],-1.0%,6.75µM*,nt,-5.6%
O=C(O)c1ccccc1-c1ccccc1C(=O)Nc1ccc2c(c1)CCC2,-0.8%,1.6%,-11.8%,nt,0.3%
CCC(=O)Nc1nc(C)c(-c2csc(Nc3cccc(C(=O)O)c3)n2)s1,-4.6%,-1.0%,10.7µM*,26.5%,-2.6%
Cc1ccc(CNC(=O)CSc2ccsc2[N+](=O)[O-])cc1,?,?,?,?,1.41µM*
Cn1c(-c2nonc2N)nc2ccccc21,-4.8%,-0.1%,2.9%,nt,-1.6%
Cc1cccn2cc(-c3cc4ccccc4oc3=O)nc12,0.82µM*,0.112µM*,0.19µM*,nt,0.141µM*
CC(=O)c1ccc(NC(=O)C(C)OC(=O)C2CCN(c3ccc(C(F)(F)F)cn3)CC2)cc1 (stereo not given),-4.2%,1.5%,1.7%,nt,-1.1%
CN(C)c1ccc(P(=O)(OC2CCCCC2)C(O)c2ccccn2)cc1 (stereo not given),3.1%,1.2%,0.8%,nt,-3.2%
O=C(Cc1ccccc1)Nc1ccc2c(c1)OC1(CCCC1)O2,?,2.51µM*,4.78µM*,nt,2.51µM*
Cc1ccccc1-c1nnn(Cc2ccc(F)cc2Cl)n1,8.8%,15.9%,16.9µM*,nt,-1.3%[1.84 µM]
CCC(CC)c1nnc(NC(=O)c2ccc3ccccc3n2)s1,?,?,5.36µM*,12.6µM*,?
COc1cc(NC(=O)c2ccc3c(c2)OCO3)c2ncccc2c1,5.7%,14.9%,1.9µM*,-62.6%,10.0%
CCOc1ccc(C(=O)NCC(=O)OCC(=O)Nc2ccccc2OCC)cc1,1.3%,1.2%,23.9µM*,2.4%,-2.8%
O=C(O)c1cccc(NC2=C(Cl)C(=O)c3ccccc3C2=O)c1,-23.6%,24.9%,16.9µM*,3.8%,?
COc1ccc2c(C)cc(=O)oc2c1,nt,nt,nt,-6.7%,nt

# Compound activity deposited in PubChem BioAssay by National Center for Advancing Translational Sciences (NCATS).
